Source: PubChem (National Center for Advancing Translational Sciences (NCATS))
WRN helicase inh: qHTS for Inhibitors of WRN Helicase | WRN helicase unwinding, fluorescent forked duplex, kinetic | Potency, µM (series often up to 114 µM), for the others: top-dose activity change, negative = inhibition, hits mostly inhibitors | 360,000 compounds, 0.46% hits; further: on the % scale 0 is the no-effect control and ±100 the full control effect; nearly all actives have a fitted effect of over 55% in size
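Primary qHTS, 1536-well format. 20 nM WRN + compound, 15 min RT; start with 100 nM forked fluorophore/quencher duplex, 2 mM ATP (final); kinetic read ex 525/em 598 nm.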
APEX1 inh: qHTS Assay for Inhibitors of the Human Apurinic/apyrimidinic Endonuclease 1 (APE1); recombinant APE1, TAMRA/BHQ-2 abasic DNA cleavage fluorescence; Potency, µM (titrated, usually from 65.8 µM), for the others: at the top dose activity change, negative = inhibition, most hits filed as inhibitors; 350,000 compounds, 0.35% hits; DNA repair nuclease/redox regulator APEX1 (Homo sapiens), P27695; AID 2517, 2012;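 further: plate controls were vehicle for no effect and reference inhibitor for full effect; nearly all actives have a fitted effect of over 55% in size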
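Quantitative HTS: incision of a TAMRA/BHQ-2 double-stranded substrate bearing a tetrahydrofuran abasic site by 0.75 nM APE1 raises fluorescence. Substrate 50 nM final, added after 15 min compound preincubation at room temperature; progress as third-minus-first kinetic read difference.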
RECQ1 inh-1: qHTS Assay for Inhibitors of RecQ-Like Dna Helicase 1 (RECQ1); ATP-dependent DNA helicase Q1 (Homo sapiens), P46063; RECQ1 DNA unwinding, red fluorescence kinetic read; Potency, µM (series often up to 57.3 µM), without a hit: at the top dose activity, negative = inhibition, hits mostly inhibitors; 240,000 compounds, 0.54% hits;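 further: plate controls were vehicle for no effect and no enzyme for full effect; nearly all actives have a fitted effect of over 30% in size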
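RECQ1T1 50 nM; forked duplex (20 bp + 30-nt ss tails) 200 nM, ATP 2 mM final; pH 8.0, 2 mM MgCl2, 2.5 ug/ml poly(dI-dC); 15 min compound preincubation; discontinuous kinetic read over 2 h at RT.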
BLM helicase inh: qHTS Assay for Inhibitors of Bloom's syndrome helicase (BLM). RecQ-like DNA helicase BLM (Homo sapiens), P54132. recombinant BLM DNA unwinding, fluorescence dequenching. Potency, µM (highest dose often 56.1 µM), without a hit: top-dose activity change, negative = inhibition, most hits filed as inhibitors. 350,000 compounds, 0.2% hits. AID 2528, 2010;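 further: plate controls were vehicle for no effect and no enzyme for full effect; nearly all actives have a fitted effect of over 35% in size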
L3MBTL1 inh-1: qHTS Assay for the Inhibitors of L3MBTL1 | AlphaScreen L3MBTL1–H3K9me1 peptide binding | Potency, µM (doses to about 57.1 µM), inactives show at the highest dose activity, negative = inhibition, most hits filed as inhibitors | 230,000 compounds, 0.66% hits | AID 485360, 2010; further: on the % scale 0 is the no-effect control and ±100 the full control effect; nearly all actives have a fitted effect of over 60% in size
Target sequence (Q9Y468 whole entry, looked up): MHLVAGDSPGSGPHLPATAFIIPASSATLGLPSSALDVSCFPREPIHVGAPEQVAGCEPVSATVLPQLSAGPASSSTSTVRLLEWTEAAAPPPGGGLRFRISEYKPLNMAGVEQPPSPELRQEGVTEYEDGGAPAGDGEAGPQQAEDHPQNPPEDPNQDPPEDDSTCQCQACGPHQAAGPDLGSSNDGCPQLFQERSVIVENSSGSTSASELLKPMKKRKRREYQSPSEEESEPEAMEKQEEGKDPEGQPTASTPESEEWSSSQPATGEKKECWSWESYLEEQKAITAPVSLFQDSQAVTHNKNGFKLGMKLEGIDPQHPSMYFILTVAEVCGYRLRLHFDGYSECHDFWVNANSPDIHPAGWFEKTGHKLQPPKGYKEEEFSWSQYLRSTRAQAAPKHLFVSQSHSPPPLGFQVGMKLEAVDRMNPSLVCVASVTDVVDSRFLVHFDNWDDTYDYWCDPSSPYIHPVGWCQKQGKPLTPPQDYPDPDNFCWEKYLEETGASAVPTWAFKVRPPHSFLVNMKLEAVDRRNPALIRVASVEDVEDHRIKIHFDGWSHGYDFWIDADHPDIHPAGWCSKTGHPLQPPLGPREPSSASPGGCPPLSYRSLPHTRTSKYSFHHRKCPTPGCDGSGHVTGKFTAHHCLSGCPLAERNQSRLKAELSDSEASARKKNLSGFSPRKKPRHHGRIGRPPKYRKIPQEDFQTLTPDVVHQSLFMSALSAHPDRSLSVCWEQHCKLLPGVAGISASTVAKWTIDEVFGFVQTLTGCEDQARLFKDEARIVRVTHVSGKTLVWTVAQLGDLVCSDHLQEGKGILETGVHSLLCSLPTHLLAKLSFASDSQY
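L3MBTL1 50 nM + b-AHA-H3(1-15)K9me1 75 nM, 30 min RT; compound added, 30 min RT; streptavidin donor/Ni-chelate acceptor beads 10 ug/mL each final, 30 min RT dark; AlphaScreen read.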
RECQ1 inh-2: Confirmation qHTS Assay for Inhibitors of RecQ-Like Dna Helicase 1 (RECQ1) - Round 2 Cherry Picks. AID 504841, 2011. recombinant RECQ1 DNA unwinding, red fluorescence. Potency, µM (series often up to 119 µM), for inactives: top-dose activity, negative = inhibition, actives largely listed as inhibitors. shares compounds with RECQ1 inh-1. 1,100 compounds, 15% hits; further: on the % scale 0 is the no-effect control and ±100 the full control effect; nearly all actives have a fitted effect of over 50% in size
L3MBTL1 inh-2: qHTS Assay for the Inhibitors of L3MBTL1: Hit Validation | shares compounds with L3MBTL1 inh-1 | L3MBTL1 methyl-lysine binding inhibition, biochemical qHTS | Potency, µM, hits mostly inhibitors | 500 compounds, 91% hits; further: nearly all actives have a fitted effect of over 70% in size
AlphaScreen ctr2: qHTS Assay for the Inhibitors of L3MBTL1: Hit Validationin AlphaScreen Counterscreen; AlphaScreen counterscreen, signal inhibition; shares compounds with L3MBTL1 inh-1; 500 tested, under 10 active; Potency, µM (highest dose often 57.1 µM), for inactives: top-dose activity change, negative = inhibition, actives largely listed as inhibitors; further: 0% is about no effect
The depositor's hits bear a star; i = inactive; ? = inconclusive; . = not tested or not shown; [ ] = another dose, or the depositor's remark. The list is not random: actives were taken first. Their share in the collection is about 0.92%. The call rests on the fitted dose curve; in most records, active means well fitted curve in the direction sought with a large enough effect; inconclusive means small, poorly fitted or top-dose-only effect, or another doubt; inactive means no such curve, though single readings can be large; an effect the other way counts as inactive or inconclusive. Potency means the concentration at half of the fitted maximal effect.

SMILES	WRN helicase inh	APEX1 inh	RECQ1 inh-1	BLM helicase inh	L3MBTL1 inh-1	RECQ1 inh-2	L3MBTL1 inh-2	AlphaScreen ctr2
CSCC[C@H](NC(=O)[C@H](CC(C)C)NC(=O)CCNC(=O)[C@@H](NC(=O)[C@H](Cc1ccccc1)NC(=O)[C@H](CO)NC(=O)[C@@H](N)CC(=O)O)C(C)C)C(N)=O	.	-6%	-7%	2%	.	.	.	.
CCOc1cccc(NC(=O)c2ccc(S(=O)(=O)N3CCCC3)cc2)c1	-3%	-5%	13µM*	-3%	.	-19%	.	.
CC(=O)Nc1ccc(NC2=C(Cl)C(=O)c3ccccc3C2=O)cc1	-1%[11.6 µM]	-1%	2%	8%	?	.	.	.
COc1cccc(-c2nnc3n2N=C(c2c(OC)cccc2OC)CS3)c1OC	.	-1%	3%	0%	.	.	.	.
OC[C@@H](O)C(O[C@@H]1O[C@@H](CO)[C@H](O)[C@H](O)[C@H]1O)[C@H](O)[C@@H](O)CO (stereo partly specified)	.	.	.	4%	.	.	.	.
CCOC(=O)c1ccc(-n2c(CCC(=O)O)ccc2-c2ccccc2)cc1O	.	.	.	1%	.	.	.	.
Cc1nc(C)c(C(=O)Nc2ncc([N+](=O)[O-])s2)o1	?	?	?	-19%	40µM*	?	5.3*	6%
O=[N+]([O-])c1ccc(O)c(-c2ccnc3cc(-c4ccccc4)nn23)c1	.	.	.	-3%	.	.	.	.
CS(=O)(=O)N1CCC2(CCCN(c3cccc(-c4ccccc4)c3)C2)CC1	.	8%	28µM*	-4%	.	?	.	.
COc1ccc2c(c1)O[C@@H](c1cccc(C(F)(F)F)c1)[C@H](OC(=O)NC1CCCC1)C2=O	.	18%	-15%	-3%	.	.	.	.
CC1CC=CC2C1C(=O)N(Cc1ccccc1)C2c1ccc(-c2ccc(F)cc2)cc1F (stereo unspecified)	.	-7%	-7%	-6%	.	.	.	.
CCOC(=O)c1sc2ncnc(NCc3ccco3)c2c1C	-34%	?	?	-9%	.	-9%	.	.
Cc1nc(N2N=C(c3ccc(Cl)cc3)CC2c2ccco2)sc1C(=O)N(C)C (stereo unspecified)	-7%	-11%	-5%	-14%	31%	.	.	.
CC1CCC2(CC1)NC(=O)N(CC(=O)Nc1sc3c(c1C(N)=O)CCC3)C2=O (stereo unspecified)	50µM*	?	32µM*	?	28µM*	?	3.8*	6%
Cn1cnnc1SCC(=O)Nc1sc2c(c1C(N)=O)CCC2	13µM*	?	32µM*	?	?	?	.	.
CC(=O)NC1=NC(=O)/C(=C/c2cc(C)n(-c3ccc(NC(C)=O)cc3)c2C)S1	-22%	-2%	40µM*	-14%	.	-8%	.	.
Oc1ccccc1/C=N/Nc1nn[nH]n1	6%	-1%	-5%	-1%	-21%	.	.	.
